High-throughput results: PubChem, National Center for Advancing Translational Sciences (NCATS)
Shown are actives, neighbours in structure and some others; about 3.5% of the full set was active somewhere.
Tb PYK inh: qHTS of Trypanosoma Brucei Inhibitors. TbPYK enzyme, Kinase-Glo Plus ATP luminescence, 45 min. Potency, µM (doses to about 76.8 µM), for the others: top-dose activity, negative = inhibition, actives largely listed as inhibitors. actives 0.12% (n = 410,000). AID 624173, 2012; also: % is scaled to controls: 0 for no effect and ±100 for the full control effect; nearly all actives have a fitted effect of over 50% in size
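In this concentration-response screen, enzyme-free wells defined baseline while DMSO plates tracked drift. Each reaction combined TbPYK, substrate, compound and 130 uM ADP for 45 min at room temperature. Kinase-Glo Plus luminescence gave the signal.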
FBPA Giardia inh: qHTS Assay for Inhibitors of Fructose-1,6-bisphosphate Aldolase from Giardia Lamblia; purified Giardia FBPA; Potency, µM (doses to about 59.6 µM), inactives show at the top dose activity, negative = inhibition, most hits filed as inhibitors; actives 0.71% (n = 290,000); AID 2451, 2010; also: % is scaled to controls: 0 for no effect and ±100 for the full control effect; nearly all actives have a fitted effect of over 55% in size
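Giardia FBPA (40 nM reagent) was preincubated 10 min at RT with compound (up to 57.5 uM final), then substrate plus GAPDH/TPI/NAD/arsenate coupling system with diaphorase/resazurin was added; resorufin fluorescence (525/598 nm) was read after 20 min.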
NS1 inh: qHTS Assay for Inhibitors of Influenza NS1 Protein Function; Potency, µM (titrated, usually from 46.1 µM), for the others: at the top dose activity, positive = more growth; actives 0.4% (n = 270,000); AID 2326, 2010; calls by dose curve; also: actives are rising curves; nearly all actives have a fitted effect of over 50% in size
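A cell-based growth assay was used: compounds that relieve NS1-induced slow growth of budding yeast raise OD600. Assay medium was yeast nitrogen base with ammonium sulphate and -URA supplement, pH 6.0, with 2% galactose.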
LmPK inhibitor: qHTS Assay for Inhibitors of Leishmania Mexicana Pyruvate Kinase (LmPK); Q27686; purified LmPK, Kinase-Glo ATP luminescence, 1 h; Potency, µM (titrated, usually from 57.5 µM), without a hit: at the top dose activity change, negative = inhibition, most hits filed as inhibitors; actives 0.37% (n = 290,000); AID 1721, 2009; also: % is scaled to controls: 0 for no effect and ±100 for the full control effect
Target sequence (Q27686 whole entry, looked up): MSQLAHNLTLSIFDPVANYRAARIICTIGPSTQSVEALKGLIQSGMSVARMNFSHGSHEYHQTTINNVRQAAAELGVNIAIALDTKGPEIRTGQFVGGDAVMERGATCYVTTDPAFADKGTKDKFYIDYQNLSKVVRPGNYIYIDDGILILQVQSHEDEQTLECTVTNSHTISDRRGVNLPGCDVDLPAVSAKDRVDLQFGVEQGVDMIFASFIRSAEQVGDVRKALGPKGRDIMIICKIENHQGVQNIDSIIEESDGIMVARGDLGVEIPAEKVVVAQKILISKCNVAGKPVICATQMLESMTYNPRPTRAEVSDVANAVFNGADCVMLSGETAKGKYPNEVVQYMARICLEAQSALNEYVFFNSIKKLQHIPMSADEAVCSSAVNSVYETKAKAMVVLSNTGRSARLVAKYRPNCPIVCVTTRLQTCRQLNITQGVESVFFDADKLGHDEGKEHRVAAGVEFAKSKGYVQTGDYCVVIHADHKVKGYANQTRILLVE
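ATP generated from ADP (0.1 mM) and PEP (0.5 mM) by 0.1 nM LmPK over 1 h at room temperature (pH 7.2 imidazole buffer) was detected by coupled luciferase luminescence. Values were normalized to uninhibited and no-enzyme wells.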
Sm TGR inh: qHTS Assay for the Inhibitors of Schistosoma Mansoni Peroxiredoxins; Schistosoma mansoni thioredoxin glutathione reductase (TGR), Q962Y6; actives 3% (n = 360,000); Potency, µM (doses to about 114 µM), for the others: top-dose activity change, negative = inhibition, usual class: inhibitors; purified TGR, DTNB reduction, TNB absorbance 405 nm; also: % is scaled to controls: 0 for no effect and ±100 for the full control effect; nearly all actives have a fitted effect of over 60% in size
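TGR 20 nM + NADPH 100 uM (dispensed conc.), cpd preinc 15 min RT; start with NADPH (500 uM addition) then DTNB (15 mM addition). Kinetic TNB absorbance, 405 nm filter. Four-parameter Hill fit across titration.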
RE007 growth inh: qHTS Assay for Inhibitors of the HIV-1 protein Vpr | AID 651644, 2012 | actives 0.21% (n = 360,000) | Potency, µM (highest dose often 92.2 µM), for inactives: at the top dose activity change, negative = less growth, usual class: inhibitors | S. pombe RE007 Vpr strain, BacTiter-Glo ATP luminescence, 24 h; active = well fitted falling curve with a large enough effect; inconclusive = small, poorly fitted or top-dose-only effect; inactive = no such curve, though single readings can be large or run the other way; also: % is scaled to controls: 0 for no effect and ±100 for the full control effect; nearly all actives have a fitted effect of over 50% in size
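Fission yeast strain RE007, carrying one chromosomally integrated HIV-1 vpr copy, was seeded at OD 0.01 in PMG+AL medium with 23 nL pinned compound. After 24 h at 30 °C and 99% humidity, viability was read by BacTiter-Glo luminescence.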
Active calls of the source: *; ? = inconclusive; nt = no result given; [ ] = remark or other dose. Unless noted, calls follow the shape of the dose curve; as a rule, active = well fitted curve in the direction sought with a large enough effect; inconclusive = small, poorly fitted or top-dose-only effect, or another doubt; inactive = no such curve, though single readings can be large; an effect the other way counts as inactive or inconclusive. Potency is read from the fitted curve at half-maximal effect.

SMILES	Tb PYK inh	FBPA Giardia inh	NS1 inh	LmPK inhibitor	Sm TGR inh	RE007 growth inh
Cc1ccc(NC(=O)Cn2nc(C(F)(F)F)c3c2CCCC3)cc1	4%	nt	nt	nt	1%	nt
COc1ccc(C(=O)Nc2ncc3c(n2)CC(C)CC3=O)cc1 (stereo not given)	-2%	-1%	3%	-6%	-3%	-7%
COc1ccc(N2C(=O)CC(Nc3ccc(C)cc3)C2=O)cc1 (stereo not given)	5%	-2%	-7%	2%	-5%	-9%
CCOc1ccc(NC(=O)Cn2c(=O)n(Cc3ccco3)c(=O)c3ccc(C(=O)NC4CCCC4)cc32)cc1	1%	nt	nt	nt	2%	nt
O=C(CN1C=NS(=O)(=O)c2ccccc21)Nc1ccc(F)cc1	3%	nt	nt	nt	8%	nt
CCC(C)C(C(=O)OCC[N+](C)(CC)CC)c1ccccc1 (stereo not given)	1%	nt	nt	nt	nt	nt
O=C(NCC1CCCO1)c1ccc2c3n(nc2c1)-c1ccccc1CO3 (stereo not given)	2%	-1%	-6%	-29%	-6%	-2%
CCOc1ccccc1NC(=O)Cn1c(=O)n(CCCC(=O)NCCOC)c(=O)c2cc(OC)c(OC)cc21	2%	nt	nt	nt	2%	nt
Cc1c(Cl)c(-c2n[nH]c(=S)n2-c2ccc(F)cc2)nn1C	4µM*	0%	-2%	?	-21%	1%
CCc1ccc(NC(=O)c2noc3c2CCC3)cc1	-1%	-12%	-6%	14µM*	-34%	?
O=C(NCCc1ccccc1)c1sc2ncccc2c1-n1cccc1	-3%	nt	nt	nt	7%	nt
C=C1C[C@@H]2[C@H]3CCC4=CC(=O)C=C[C@]4(C)[C@@]3(F)[C@@H](O)C[C@]2(C)[C@]1(O)C(=O)COC(C)=O	2%	nt	nt	nt	nt	nt
Cc1ccc2[nH]c(=O)c(CN(CCCN3CCOCC3)C(=O)NC3CCCCC3)cc2c1	9%	-2%	-1%	0%	100µM*	-11%
CCOC(=O)c1nnn(-c2nonc2-n2cccc2)c1CN1CCC(C)CC1	2%	-2%	-34%	1%	-8%	14%
C=CCSC1=C(C#N)C(c2ccccc2Cl)CC(=O)N1 (stereo not given)	-15%	-17%	1%	-1%	-4%	-6%
Cc1csc(NC(=O)/C=C/c2ccc(C)o2)n1	-2%	-15%	-3%	-1%	20µM*	-20%
CCCN1CCc2c(sc(NC(=O)CCS(=O)(=O)c3ccccc3)c2C(=O)OC)C1	-1%	nt	15%	0%	22µM*	2%
CCCn1c(=O)n(-c2ccccc2)c(=O)c2sc3ccccc3c21	6%	nt	nt	nt	-2%	nt
CCS(=O)(=O)c1ncc(N(Cc2ccccc2)Cc2ccco2)c(C(=O)Nc2cccc(Cl)c2C)n1	-3%	nt	nt	nt	0%	nt
O=C1/C(=C/c2cccnc2)SC(=S)N1N1CCOCC1	1%	3%	-4%	4%	2.8µM*	28%
CCCOc1ccc2cc(-c3ccccn3)c(=O)oc2c1	?	-8%	-8%	10µM*	5%	?
COC(=O)c1cc(NCc2ccc3c(c2)OCO3)ccc1N1CCOCC1	-8%	?	0%	-1%	50µM*	9%
Cc1ccc(C2C(C#N)=C(N)Oc3cc4c(cc32)OCO4)cc1 (stereo not given)	4%	?	-2%	5%	-28%	-1%
CCc1ccc(C(=O)c2cn(CC(=O)Nc3ccc4c(c3)OCO4)c3ccc(F)cc3c2=O)cc1	-4%	nt	nt	nt	-7%	nt
CC(C)C(=O)Nc1nnc(NC(=S)Nc2ccccc2)s1	0%	5%	nt	1%	25µM*	0%
SMILES	Tb PYK inh	FBPA Giardia inh	NS1 inh	LmPK inhibitor	Sm TGR inh	RE007 growth inh
CC(=O)OCC1=C(C(=O)O)N2C(=O)[C@@H](NC(=O)CSc3ccncc3)[C@@H]2SC1	2%	-20%[21.7 µM]	nt	nt	nt	nt
O=C(NCc1ccccc1)c1noc2c1CCCC2	-4%	6%	-6%	-11%	6%	16µM*
O=C(NCCCN1CCCC1)c1ccc(Cn2c(=S)[nH]c3ccc(Br)cc3c2=O)cc1	nt	5%	nt	-3%	45µM*	nt
COc1ccc(NS(=O)(=O)c2cccc3nonc23)c(OC)c1	-2%	-18%	?	2%	18µM*	-13%
O=C(NCC1(c2ccccc2)CCCC1)c1ccccc1	-6%	-5%	-16%	-8%	4%	3%
CCS(=O)(=O)Nc1cccc(C2=NN(C(=O)c3ccco3)C(c3ccco3)C2)c1 (stereo not given)	0%	-14%	5%	1%	50µM*	-3%
O=C(O)c1sc(C(=O)O)c(-c2ccccc2)c1-c1ccccc1	6%	nt	nt	nt	nt	-11%
Cc1ccc(/C=C/C(=O)c2ccc([N+](=O)[O-])o2)cc1	-7%	nt	nt	nt	14µM*	13%
O=C1NCCN(Cc2ccoc2)C1CC(=O)N(Cc1ccccc1)CC1CCC1 (stereo not given)	-7%	-4%	2%	6%	10µM*	2%
CCn1cc(S(=O)(=O)c2cc(C)cc(C)c2)c(=O)c2cc(F)c(N3CCCC3)cc21	0%	nt	nt	nt	-2%	nt
CC(C)OCCCNC(=O)C(=O)Nc1c2c(nn1-c1ccccc1)CS(=O)(=O)C2	1%	nt	nt	nt	-1%	nt
COc1ccc(N2CCN(C(=O)C3CCN(S(=O)(=O)Cc4ccccc4)CC3)CC2)cc1	-6%	nt	nt	nt	-1%	nt
CO[C@@]1(NC(=O)C2SC(=C(C(N)=O)C(=O)O)S2)C(=O)N2C(C(=O)O)=C(CSc3nnnn3C)CS[C@@H]21 (stereo not given in full)	-6%	nt	nt	nt	40µM*	11%[18.4 µM]
N#C/C(=C(/O)c1ccc(Cl)cc1)c1nc2ccccc2[nH]1	-4%	5%	1%	-3%	-4%	0%
COC(=O)C(CC(=O)c1ccc(Br)cc1)n1nc(C)cc1C (stereo not given)	?	2%	6%	-7%	3.5µM*	28µM*
CCn1c2ccc(Cl)cc2c2nc3ccccc3nc21	-9%	-8%	-10%	1%	28µM*	-11%
Cc1ccc(C(=O)c2c3ccc([N+](=O)[O-])cc3[n+]([O-])n2CCCN)cc1	-12%	nt	nt	nt	35µM*	-11%
Cc1[nH]c2ccccc2c1CC(=O)O	0%	0%	4%	4%	45µM*	9%
CC(C)C(c1nnnn1Cc1ccco1)N1CCC(C(N)=O)CC1 (stereo not given)	-10%	-5%	-4%	7%	45µM*	7%
COc1ccccc1N1CCN(C2CCCN(C(=O)c3cc(C4CC4)on3)C2)CC1 (stereo not given)	5%	-4%	0%	2%	8%	1%
CSc1nn(CCc2ccncc2)c(=S)s1	-8%	?	-99%	1%	35µM*	?
COc1ccc(-c2nc(CSc3nncn4c3cc3sccc34)c(C)o2)cc1OC	3%	nt	nt	nt	0%	nt
Cc1ccc(CN(C)C(=O)C2CCCN2C(=O)c2cccs2)o1 (stereo not given)	?	6%	-2%	-4%	7.9µM*	0%
